High-throughput results deposited in PubChem BioAssay by The Scripps Research Institute Molecular Screening Center.
GPR151 ag: activators of human GPR151 | Q8TDV0 | activation, % at 11.2 µM | 650,000 tested, 1% active | PathHunter beta-arrestin GPR151 cells, luminescence; in the data active = activation above about 4.9%;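 note: 0% = median of compound wells and 100% = cells with positive control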
MITF inh: blocks human microphthalmia-associated transcription factor; inhibition, % at 2.6 µM; 650,000 tested, 0.91% active; AlphaScreen MITF homodimerization, bead proximity signal; O75030; AID 1259374; in the data active = inhibition above about 50%;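 note: 0% = vehicle wells with protein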
TEAD-YAP inh: TEAD-YAP interaction inhibition. HEK-TIYL cells, TEAD-Gal4/YAP UAS-luciferase luminescence. inhibition, % at 9.12 µM. 640,000 tested, 1.4% active. AID 1259422; in the data active = inhibition above about 32%;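 note: 0% = median of test compound wells and 100% = reference inhibitor wells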
FBW7 activator: activators of human E3 ligase FBW7. AID 1259310. AlphaScreen FBW7–phospho-cyclin E peptide binding, activator screen. 650,000 tested, 0.13% active. Q969H0. normalized activity (activation), % at 26.1 µM; in the data active = normalized activity above about 1.9%;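 note: purified mutant Fbw7 with reduced substrate affinity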
GPR151 confirm: confirmation of human GPR151 activators; shares compounds with GPR151 ag; GPR151 PathHunter beta-arrestin cells, luminescence, 90 min; % of EA-reagent control over plate median; activation, % at 11.2 µM; 6,700 tested, under 10 active;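 active = mean percent activation across replicates above the confirmation screen cutoff of 4.91%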
GPR119 ag: activates human GPR119 in a GPR151 counter-screen; shares compounds with GPR151 ag; GPR119 PathHunter beta-arrestin cells, luminescence, 90 min; 0 = compound-well median, 100 = enzyme-acceptor control; activation, % at 11.2 µM; 6,700 tested, 0.3% active;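 active = mean percent activation in the counterscreen above 29.09%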;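 note: counterscreen on off-target GPR119 to flag nonselective hits from the GPR151 activator screen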
Target sequence (Q8TDV5 whole entry, looked up): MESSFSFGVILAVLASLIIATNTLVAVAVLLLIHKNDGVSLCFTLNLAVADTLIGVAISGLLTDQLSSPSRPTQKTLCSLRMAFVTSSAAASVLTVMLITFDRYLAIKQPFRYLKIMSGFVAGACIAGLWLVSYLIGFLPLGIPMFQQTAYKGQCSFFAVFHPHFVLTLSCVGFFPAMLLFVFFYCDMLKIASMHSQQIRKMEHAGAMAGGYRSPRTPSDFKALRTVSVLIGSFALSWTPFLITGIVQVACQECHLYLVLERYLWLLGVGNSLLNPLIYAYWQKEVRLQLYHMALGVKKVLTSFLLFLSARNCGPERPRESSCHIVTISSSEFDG
Starred values were filed as active, the others as inactive; nt = not tested or not shown. Rows were chosen to be rich in hits. Some 3.5% of all compounds tested hit in one or more screens of this group.

SMILES	GPR151 ag	MITF inh	TEAD-YAP inh	FBW7 activator	GPR151 confirm	GPR119 ag
Cc1ccc(C(=O)NCCc2ccccc2)cc1S(=O)(=O)Nc1ccccc1	1.5	3.3	7.8	-0.1	nt	nt
COc1ccc(C2CNCC2c2nc3ccc(-c4cn[nH]c4)cc3[nH]2)cc1 (configuration not stated)	6.0*	-20.0	2.5	-0.1	-0.5	-4.3
Nc1ccc(O)c(-c2nc3cc(Cl)ccc3o2)c1	-1.7	4.3	-42.9	0.0	nt	nt
COCCNc1oc(-c2ccccc2)nc1S(=O)(=O)c1ccc(C)cc1	6.1*	2.4	-0.9	-0.1	0.1	1.1
CCN(CC)CCN(C)Cc1ccccc1Cl	0.2	46.5	6.2	0.0	nt	nt
O=C(CCN1C(=O)c2ccccc2C1=O)Nc1cc([N+](=O)[O-])ccc1O	5.8*	-14.0	3.0	0.1	0.4	10.4
CC(=O)Nc1ccc(NC(=O)c2ccc3nc(-c4cccc(C(C)=O)c4)sc3c2)cc1	-0.9	-16.8	1.2	0.0	nt	nt
CCOC(=O)C1CCN(c2c(Nc3ccc(C)c(F)c3)c(=O)c2=O)CC1	-0.2	-0.6	-9.8	-0.2	nt	nt
CCC(=O)Oc1ccc2c(-c3cc4ccccc4oc3=O)cc(=O)oc2c1	5.4*	-9.6	-7.4	-0.2	0.3	10.0
CC(NS(=O)(=O)c1cc(Cl)ccc1Cl)C(N)=O (configuration not stated)	5.2*	5.7	-2.1	-0.2	-0.4	-1.9
CCOC(=O)c1nnn(CC(=O)NC(=O)Nc2cccc(CC)c2)c1C(=O)OCC	5.7*	3.0	2.7	0.0	1.5	10.1
COc1ccc(C(=O)N/N=C/c2ccc(O)cc2O)cc1	-1.5	47.9	7.6	-0.2	nt	nt
Cc1ccc(OCC(=O)NC2CCCCC2)cc1C	-0.6	-3.6	-17.5	0.3	nt	nt
CC(C)/C(=N\NC(N)=S)c1ccccc1	6.5*	10.3	6.0	-0.2	0.2	3.5
COC(=O)c1cc(NC(=O)c2ccc(F)cc2)c(=O)n2c(=O)c3c(C)c(C)sc3[nH]c12	5.4*	2.4	2.4	0.2	0.7	2.1
COc1ccc(CNC(=O)CSc2nnc(NC(=O)c3ccccc3Cl)s2)cc1	6.3*	-4.1	-26.4	-0.1	0.6	-3.5
Cc1ccc(-c2cc(C(F)(F)F)n3ncc(C(=O)N(C)CCC#N)c3n2)cc1	2.4	3.3	-5.4	0.2	nt	nt
Cn1cccc1CN1CCN(C(=O)c2ccc([N+](=O)[O-])cc2)CC1	0.6	40.0	5.5	-0.1	nt	nt
COCc1cc(C)nc2sc3c(=O)n(-c4ccc(C(C)=O)cc4)nnc3c12	5.5*	-0.1	-3.1	-0.1	-0.4	5.1
Cc1ccc(CN2CCN(Cc3nc4ccccc4n3C)CC2CCO)cc1 (configuration not stated)	18.7*	14.1	-1.7	0.2	0.3	1.8
O=C(NCc1cccnc1)c1cc(-c2ccc(F)cc2)no1	5.0*	13.5	-23.1	-0.2	0.1	-5.5
O=C(N=C1N=C2C=CC(Cl)=CN2Cc2ccccc21)c1ccc(Cl)c([N+](=O)[O-])c1	16.8*	-0.7	-15.8	0.0	1.3	-5.8
O=C(NCCC1=CCCCC1)c1ccc(N2CC3CC(C2)c2cccc(=O)n2C3)c(NC(=O)c2c(F)cccc2F)c1 (configuration not stated)	8.0*	4.3	-3.5	0.0	0.1	3.0
Cn1c2c(c(=O)n(C)c1=O)C(c1ccc(F)cc1)C1=C(CC(C)(C)CC1=O)N2 (configuration not stated)	-0.4	2.9	10.2	-0.1	nt	nt
C=CCO[C@H]1[C@H](NC(=O)COC)c2ccccc2C12CCN(C(=O)Cc1cccnc1)CC2	-0.6	2.8	-0.6	0.1	nt	nt
SMILES	GPR151 ag	MITF inh	TEAD-YAP inh	FBW7 activator	GPR151 confirm	GPR119 ag
COc1cccc(CNC(=O)CCC2CCCN(S(=O)(=O)c3ccc(F)cc3)C2)c1 (configuration not stated)	-1.7	4.8	7.0	0.3	nt	nt
O=C(Nc1ccc(F)cc1)c1ccc(Cl)cc1Cl	-3.2	12.3	-21.6	0.5	nt	nt
CCOC(=O)c1ccc(NCN2C(=O)S/C(=C\c3ccc(O)cc3)C2=O)cc1	-2.1	7.8	-18.9	0.1	nt	nt
Cn1c(=O)c2c(ncn2CC(O)CN2C(=O)c3ccccc3S2(=O)=O)n(C)c1=O (configuration not stated)	6.0*	7.5	4.7	-0.1	-0.3	-12.8
CCOC(=O)c1[nH]c(C)c(C(=O)N2CCCCCC2)c1C	1.4	20.1	-7.6	0.9	nt	nt
O=C(CNC(=O)c1ccco1)N/N=C/c1cccc(OC(=O)c2ccc([N+](=O)[O-])cc2)c1	0.0	20.9	1.6	0.7	nt	nt
Cc1ccccc1NC(=O)C1CCC(C)(C(=O)O)C1(C)C (configuration not stated)	5.1*	1.7	-3.5	0.0	-1.2	-9.6
COCCn1c(C)cc(/C=C2/C(=O)NC(=O)N(C3CCCCC3)C2=O)c1C	7.0*	8.4	8.8	-0.2	-0.7	-11.7
O=C1CCC(CCC(=O)N2Cc3ccccc3OC(c3ccccc3)C2)=NN1 (configuration not stated)	9.9*	-3.1	-9.7	0.0	-0.1	4.6
CN(C)CCCSC(=N)N	0.3	10.6	nt	0.1	nt	nt
O=C(CCc1ccccc1)Nc1nnc(-c2ccc(F)cc2)o1	5.7*	-5.6	-5.6	-0.1	0.6	7.1
COc1cccc(CC(=O)N2CCc3nnc(CNC(=O)CCc4cccnc4)n3CC2)c1	5.7*	2.5	-2.5	-0.1	0.1	4.8
O=C(O)c1cccc(-n2nnnc2-c2ccccc2)c1	5.8*	-5.0	-6.7	0.2	-0.9	-18.3
O=C(CCCN1C(=O)c2cccc([N+](=O)[O-])c2C1=O)Nc1nc2c(s1)CCCC2	0.0	-12.7	3.5	-0.1	nt	nt
CCOc1ccc(C(=O)NC(=S)Nc2cccnc2)cc1[N+](=O)[O-]	0.2	-7.0	27.2	0.0	nt	nt
O=C(O)CC(NC(=O)C12CC3CC(CC(C3)C1)C2)c1cccc([N+](=O)[O-])c1 (configuration not stated)	6.0*	-3.8	-12.7	-0.1	0.1	0.4
CCOC(=O)CSc1nc2sc(C(=O)OCC)c(C)c2c(=O)n1Cc1ccc(Cl)c(Cl)c1	0.3	-0.4	-6.4	0.1	nt	nt
C/C(=N\NC(=O)c1ccc([N+](=O)[O-])cc1Cl)c1ccc(O)cc1O	-1.1	5.1	19.6	-0.1	nt	nt
COC(=O)COc1cc(C)cc2oc(=O)c(CC(=O)OC)c(C)c12	6.1*	10.2	1.4	0.0	0.3	11.3
CN(C)C(=O)c1nc2ccc(Cl)cn2c1CNCCCn1ccc2ccccc21	1.4	8.6	-6.1	0.0	nt	nt
O=C(CSc1nc2ccccc2c(=O)n1Cc1ccc2c(c1)OCO2)c1ccc(Cl)cc1	0.2	3.5	6.9	0.2	nt	nt
COCCn1c(SCC(=O)NC2CCCC2)nnc1-c1ccncc1	-0.1	-0.2	-2.9	0.0	nt	nt
Nc1nonc1-c1nc2ccccc2n1CC(=O)Nc1ccccc1-c1ccccc1	2.5	6.6	-11.0	0.0	nt	nt
O=C(Cn1cncn1)NN=C1c2ccccc2-c2ccccc21	5.2*	-2.8	-5.5	-0.2	0.7	6.4
